CBX7 inh = CBX7 chromodomain binding inhibitors, primary screen, biochemical, AlphaScreen; Chromobox protein homolog 7 (Homo sapiens), O95931; AlphaScreen His6-CBX7 / biotin-H3K27me3 peptide binding; stronger effect = lower value; normalised signal (fraction of DMSO) (no concentration beside the values); 66,000 compounds, 1.1% hits; in the data active = normalised signal below about 0.5
Target sequence (O95931 whole entry, looked up): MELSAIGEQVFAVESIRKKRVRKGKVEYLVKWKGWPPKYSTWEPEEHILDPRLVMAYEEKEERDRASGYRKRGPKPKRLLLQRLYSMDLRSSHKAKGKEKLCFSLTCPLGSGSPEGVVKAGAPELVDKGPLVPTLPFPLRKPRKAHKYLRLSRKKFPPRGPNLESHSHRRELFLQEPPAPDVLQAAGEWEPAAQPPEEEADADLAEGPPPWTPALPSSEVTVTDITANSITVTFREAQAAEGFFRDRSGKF
An asterisk follows results filed as active; ! = a repeat was not active. Many of the other results were omitted from the sample, so hits are more common in it than they were.

SMILES	CBX7 inh
O=C(Nc1nnc(-c2ccccc2)o1)c1ccc(F)c(S(=O)(=O)N2CCOCC2)c1	0.12*!
Cc1ccc(-c2nc(CS(=O)(=O)CC(=O)Nc3c(C)cccc3C)c(C)o2)cc1	1
Cc1ccc(-c2nc(-c3c[nH]c4ccccc34)[nH]c2-c2ccc(C)cc2)cc1	0.37*
O=C(CN1C(=O)COc2ccc(S(=O)(=O)N3CCOCC3)cc21)Nc1cccc(F)c1	0.93
O=C1CN(C(=O)CC2CCCCC2)C(c2ccccc2)c2cc(Br)ccc2N1 (configuration not stated)	1.1
COc1cc(CN2CCN(Cc3ccccc3Br)CC2)cc(OC)c1OC	1
CC1CCN(S(=O)(=O)c2ccc3c(c2)N(CC(=O)NCc2ccc(F)cc2)C(=O)CO3)CC1	1
Oc1ccc(-c2nc(-c3ccc(-c4ccccc4)cc3)c(-c3ccc(-c4ccccc4)cc3)[nH]2)cc1	0.61
Oc1c(Br)cc(CN2CCCCC2)c2cccnc12	0.0057*
COc1cccc(-n2c(-c3ccc(C)cc3)cc3c2CC(C)(C)CC3=O)c1	0.35*
O=C(CSc1nccn1-c1ccccc1)Nc1ccc(F)cc1	0.83
CCCCN(C)S(=O)(=O)c1ccc(C(=O)Nc2c(C(=O)OCC)oc3ccccc23)cc1	1.1
CCOC(=O)c1cc(-c2ccccc2)n(-c2cccc(C(=O)NCc3ccccc3OC)c2)c1C	0.81
Cc1ccccc1Cn1c(CNC(=O)c2c(F)cccc2F)nc2ccccc21	1.1
CCc1ccc(-c2nc(CSCC(=O)NC3CCCCCC3)c(C)o2)cc1	0.4*
Cc1ccc(Nc2c(-c3cccnc3)nc3ccc(C)cn23)cc1	0.94
Cc1ccccc1Nc1c(-c2ccc(Cl)cc2)nc2cccc(C)n12	0.94
O=C(CCCN1C(=O)c2cccnc2C1=O)N1CCN(c2ccccc2)CC1	0.49*
COc1cc(OC)cc(-c2nnc(NC(=O)c3ccc(S(=O)(=O)N4CC(C)OC(C)C4)cc3)o2)c1 (configuration not stated)	0.91
CC(=O)Nc1ccc(Nc2nc(-c3sc(C)nc3C)cs2)cc1	0.86
CCCCNC(=O)c1ccc2nc(-c3ccco3)c(-c3ccco3)nc2c1	0.75
COc1ccc(OC)c(CCNC(=O)c2cc3ccccn3n2)c1	1.1
O=C(CC1(O)C(=O)N(CCc2ccccc2)c2ccc(Cl)cc21)c1ccccn1 (configuration not stated)	0.57
CCC(C(=O)Nc1cccc(OC)c1)n1c(SCc2cc(C)ccc2C)nc2ccncc21 (configuration not stated)	0.96
Cc1cccc(C)c1N(C)S(=O)(=O)c1ccc2[nH]cc(C(=O)NCc3ccccn3)c(=O)c2c1	1
SMILES	CBX7 inh
CCN(CC)S(=O)(=O)c1ccc2c(c1)N(CC(=O)N1CCc3ccccc3C1)C(=O)CO2	1.1
Cc1ccc2oc(-c3cccc(NC(=O)c4ccccc4Cl)c3C)nc2c1	1.1
Cc1ccccc1N1C(=O)c2ccccc2C1Nc1ccc(Br)cc1F (configuration not stated)	0.97
Cc1ccccc1OCCCC(=O)Nc1nc(-c2ccccc2)cs1	1
CCOC(=O)c1cnc2ccc(OCC)cc2c1Nc1cc(OC)ccc1OC	0.92
Nc1c2c(nc3ccccc13)N(c1ccc(Cl)c(Cl)c1)CC2	1
CN(CC(=O)Nc1ccccc1Cl)S(=O)(=O)c1cccc2cccnc12	0.99
COc1ccc(-c2cn(-c3ccc(Cl)cc3)c(SCC(=O)Nc3ccc(F)cc3)n2)cc1OC	0.45*
O=C(Nc1nnc(-c2cccs2)o1)c1ccc(S(=O)(=O)N2CCOCC2)cc1	0.71
COC(CNC(=O)c1ccc2c(c1)N(Cc1ccccc1)C(=O)c1ccccc1S2(=O)=O)OC	1.1
Cc1ccc2nc(-c3ccccn3)c(Nc3ccccc3C)n2c1	0.0067*
CCOc1ccc(CNc2ccc3c(c2)ncn3-c2ccc(OC)cc2)cc1	0.75
CCCNc1c(N2CCC(C(=O)OCC)CC2)c(=O)c1=O	0.98
COc1ccccc1CNC(=O)CN1C(=O)CSc2ncccc21	1
COc1ccc(Cl)cc1NC(=O)CSc1nccn1-c1ccc(F)cc1	0.4*
CCc1ccc(-c2nc(CN3CCC(C(=O)NCC(OC)OC)CC3)c(C)o2)cc1	0.81
CCOC(=O)c1c(CN2CCCC2)n(C2CCCCC2)c2cc(Br)c(O)cc12	0.69
Cc1cc(NC(=O)CSc2nc(NCc3ccc(Cl)cc3)c3ccccc3n2)n[nH]1	0.83
O=C(Cn1nc(-c2ccccc2)c2cc(Cl)ccc21)NC1CCCc2ccccc21 (configuration not stated)	1.1
Cc1ccc(-n2ncc3c(NCCO)ncnc32)c(C)c1	0.95
CCOC(=O)c1cnc2ccc(OCC)cc2c1N1CCN(c2ccccc2)CC1	0.74
CC1CN(S(=O)(=O)c2ccc(C(=O)Nc3nnc(-c4cccs4)o3)cc2)CC(C)O1 (configuration not stated)	0.77
COc1ccc(OCC(O)Cn2c(=N)n(CCN3CCOCC3)c3ccccc32)cc1 (configuration not stated)	1
COc1cc(Nc2nc(-c3ccc(C)cc3)cs2)c(OC)cc1Cl	0.46*!
Cc1ccc2nc(-c3ccccn3)c(Nc3ccc4c(c3)OCO4)n2c1	0.03*
CCCN1CCN(CCCNC(=O)C2CCCN(c3nc4ccc(OCC)cc4s3)C2)CC1 (configuration not stated)	1
